The record followed here is ChEMBL document CHEMBL1961873, “Compounds: GSK PKIS; Assays: Nanosyn kinase panel” (2012).

Experiment [1] deals with Tyrosine-protein kinase ABL1 (Homo sapiens), P00519 [T315I]. The following applies: at 1 µM.
The test system of experiment [2] is Tyrosine-protein kinase ABL1 (Homo sapiens), P00519 [Y253F]. The following applies: at 0.1 µM.
Experiment [3] has the same test system. To be noted: at 1 µM.
The target in experiment [4] is Tyrosine-protein kinase ABL1 (Homo sapiens) (UniProt P00519). To be noted: at 0.1 µM.
For experiment [5] the target is unchanged. To be noted: at 1 µM.
Experiment [6] deals with ALK tyrosine kinase receptor (Homo sapiens) (UniProt Q9UM73). The following applies: at 0.1 µM.
Experiment [7] has the same target. To be noted: at 1 µM.
Experiment [8] concerns the target Tyrosine-protein kinase ABL2 (Homo sapiens) (UniProt P42684). To be noted: at 0.1 µM.
For experiment [9] the target is unchanged. To be noted: at 1 µM.
Experiment [10] concerns the target Tyrosine-protein kinase receptor UFO (Homo sapiens) (UniProt P30530). To be noted: at 0.1 µM.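 Also: values are mean percent inhibition of AXL from the GSK PKIS screen.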

Chain of Tyrosine-protein kinase ABL2 (Homo sapiens) (P42684 whole entry): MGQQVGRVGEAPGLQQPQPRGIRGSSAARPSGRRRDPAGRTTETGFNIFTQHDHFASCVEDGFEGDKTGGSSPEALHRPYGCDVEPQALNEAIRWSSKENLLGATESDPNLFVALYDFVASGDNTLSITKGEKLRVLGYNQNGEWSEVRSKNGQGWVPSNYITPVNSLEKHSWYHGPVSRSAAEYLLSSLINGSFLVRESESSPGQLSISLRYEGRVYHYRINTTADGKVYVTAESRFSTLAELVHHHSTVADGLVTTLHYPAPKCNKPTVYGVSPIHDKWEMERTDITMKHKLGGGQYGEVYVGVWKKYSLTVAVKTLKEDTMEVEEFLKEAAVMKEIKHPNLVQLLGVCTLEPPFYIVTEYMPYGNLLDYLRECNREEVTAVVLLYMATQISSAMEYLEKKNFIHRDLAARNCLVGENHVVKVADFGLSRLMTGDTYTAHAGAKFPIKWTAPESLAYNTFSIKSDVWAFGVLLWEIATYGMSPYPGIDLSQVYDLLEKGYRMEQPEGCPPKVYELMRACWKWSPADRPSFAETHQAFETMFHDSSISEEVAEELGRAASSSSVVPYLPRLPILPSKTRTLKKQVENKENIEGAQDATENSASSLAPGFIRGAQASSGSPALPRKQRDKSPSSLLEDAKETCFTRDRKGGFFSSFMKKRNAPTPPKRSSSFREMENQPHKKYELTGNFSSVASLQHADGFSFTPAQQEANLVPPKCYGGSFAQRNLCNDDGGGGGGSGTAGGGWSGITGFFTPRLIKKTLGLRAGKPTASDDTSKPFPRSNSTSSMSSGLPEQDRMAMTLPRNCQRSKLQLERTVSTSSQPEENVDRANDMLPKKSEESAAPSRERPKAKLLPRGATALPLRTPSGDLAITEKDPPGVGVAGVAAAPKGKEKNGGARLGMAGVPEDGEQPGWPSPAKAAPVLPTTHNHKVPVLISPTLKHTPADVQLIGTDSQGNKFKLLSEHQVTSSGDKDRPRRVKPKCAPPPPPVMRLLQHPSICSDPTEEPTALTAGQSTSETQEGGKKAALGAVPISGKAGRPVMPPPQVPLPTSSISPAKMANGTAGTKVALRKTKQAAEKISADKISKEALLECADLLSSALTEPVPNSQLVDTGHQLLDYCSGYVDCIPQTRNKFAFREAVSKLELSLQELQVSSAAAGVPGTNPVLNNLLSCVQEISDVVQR
Chain of Tyrosine-protein kinase receptor UFO (Homo sapiens) (P30530 whole entry): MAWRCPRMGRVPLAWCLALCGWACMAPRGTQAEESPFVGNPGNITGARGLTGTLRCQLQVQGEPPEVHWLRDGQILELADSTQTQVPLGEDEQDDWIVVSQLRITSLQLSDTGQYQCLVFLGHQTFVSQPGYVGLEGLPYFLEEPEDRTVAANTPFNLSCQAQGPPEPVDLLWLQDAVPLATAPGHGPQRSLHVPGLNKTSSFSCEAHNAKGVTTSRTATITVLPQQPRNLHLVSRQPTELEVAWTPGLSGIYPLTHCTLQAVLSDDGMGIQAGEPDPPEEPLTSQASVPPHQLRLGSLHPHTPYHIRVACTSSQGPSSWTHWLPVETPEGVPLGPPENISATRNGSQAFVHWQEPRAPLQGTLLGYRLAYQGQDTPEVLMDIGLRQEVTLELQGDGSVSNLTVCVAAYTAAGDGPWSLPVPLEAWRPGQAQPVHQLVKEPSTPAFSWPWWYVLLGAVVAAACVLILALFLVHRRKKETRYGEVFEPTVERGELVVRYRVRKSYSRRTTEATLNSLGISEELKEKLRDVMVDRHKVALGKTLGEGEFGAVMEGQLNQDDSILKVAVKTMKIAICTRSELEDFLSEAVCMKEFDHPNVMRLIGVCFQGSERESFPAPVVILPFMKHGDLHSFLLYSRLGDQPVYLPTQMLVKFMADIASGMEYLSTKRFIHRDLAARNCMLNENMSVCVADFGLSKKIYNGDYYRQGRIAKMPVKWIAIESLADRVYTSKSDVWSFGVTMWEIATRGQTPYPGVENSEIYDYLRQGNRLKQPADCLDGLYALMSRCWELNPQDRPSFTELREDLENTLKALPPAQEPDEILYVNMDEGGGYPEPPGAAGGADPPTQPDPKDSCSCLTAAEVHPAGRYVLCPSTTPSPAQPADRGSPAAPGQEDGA
Chain of ALK tyrosine kinase receptor (Homo sapiens) (Q9UM73 19-1620 limits assumed): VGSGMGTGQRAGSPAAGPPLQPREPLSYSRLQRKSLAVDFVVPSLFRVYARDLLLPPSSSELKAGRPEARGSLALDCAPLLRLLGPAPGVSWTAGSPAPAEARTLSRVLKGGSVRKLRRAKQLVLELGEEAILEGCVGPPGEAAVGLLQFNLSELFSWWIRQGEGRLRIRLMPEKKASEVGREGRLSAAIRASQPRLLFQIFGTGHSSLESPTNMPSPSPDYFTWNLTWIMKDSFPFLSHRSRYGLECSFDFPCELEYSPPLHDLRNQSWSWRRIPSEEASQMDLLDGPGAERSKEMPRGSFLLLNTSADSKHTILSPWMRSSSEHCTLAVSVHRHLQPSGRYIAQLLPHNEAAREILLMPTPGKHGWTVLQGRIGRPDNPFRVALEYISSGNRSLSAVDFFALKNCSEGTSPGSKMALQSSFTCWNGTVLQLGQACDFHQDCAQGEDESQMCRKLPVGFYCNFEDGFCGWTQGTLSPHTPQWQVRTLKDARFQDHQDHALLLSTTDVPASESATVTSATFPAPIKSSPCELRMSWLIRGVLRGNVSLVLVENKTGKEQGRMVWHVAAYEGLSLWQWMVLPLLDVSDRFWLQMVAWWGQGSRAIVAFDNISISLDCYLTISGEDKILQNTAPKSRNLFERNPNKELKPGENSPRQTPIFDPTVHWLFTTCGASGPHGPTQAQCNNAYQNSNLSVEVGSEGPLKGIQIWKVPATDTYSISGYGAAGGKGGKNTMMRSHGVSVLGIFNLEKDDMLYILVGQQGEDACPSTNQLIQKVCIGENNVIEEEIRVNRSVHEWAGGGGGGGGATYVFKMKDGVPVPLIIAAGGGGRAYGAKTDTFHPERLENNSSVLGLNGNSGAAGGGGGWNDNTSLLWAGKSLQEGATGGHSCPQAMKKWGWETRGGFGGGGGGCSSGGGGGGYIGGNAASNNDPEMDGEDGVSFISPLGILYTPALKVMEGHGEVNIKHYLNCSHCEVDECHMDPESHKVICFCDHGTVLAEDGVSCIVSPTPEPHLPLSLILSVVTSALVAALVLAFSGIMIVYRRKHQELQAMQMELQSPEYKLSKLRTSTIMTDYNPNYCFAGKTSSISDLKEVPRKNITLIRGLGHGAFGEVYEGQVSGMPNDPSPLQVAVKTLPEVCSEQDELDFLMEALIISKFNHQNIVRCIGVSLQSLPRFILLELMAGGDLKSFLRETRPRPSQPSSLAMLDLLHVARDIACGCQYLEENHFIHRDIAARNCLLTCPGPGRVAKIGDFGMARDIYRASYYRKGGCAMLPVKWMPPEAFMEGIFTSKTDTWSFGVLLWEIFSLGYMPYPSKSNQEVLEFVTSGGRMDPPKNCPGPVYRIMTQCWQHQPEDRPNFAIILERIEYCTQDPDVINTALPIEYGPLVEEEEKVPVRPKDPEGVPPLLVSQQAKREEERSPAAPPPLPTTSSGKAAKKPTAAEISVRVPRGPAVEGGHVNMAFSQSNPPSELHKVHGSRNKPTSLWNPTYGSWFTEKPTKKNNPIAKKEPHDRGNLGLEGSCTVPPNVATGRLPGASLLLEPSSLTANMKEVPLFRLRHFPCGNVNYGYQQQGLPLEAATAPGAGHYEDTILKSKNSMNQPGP

For `CCS(=O)(=O)c1ccc(OC)c(Nc2ncc(-c3cccc(OC)c3)o2)c1`, the inhibition (as a rule, the drop in the measured response relative to a control, in per cent) in experiment [1] amounted to 26.5%; in experiment [2], 48.5%; in experiment [3] it was 86.3%; in [4] it was 29.8%; in experiment [5], 77.7%; in [6] it was 2.9%. For the same compound, the inhibition in experiment [7] is 8.1%; in experiment [8] it was 27.3%; in experiment [9], 72.6%; in experiment [10], -3.48%.
For `CN(C)CCCn1c(-c2nonc2N)nc2cnccc21`, the inhibition was determined as 1.3% in [1]; 2.05% in experiment [2]; 4.68% in [3]; 2.69% in experiment [4]; 4.71% in experiment [5]; 2.82% in experiment [6]. The inhibition was 4.63% in [7], 3.56% in [8], -5.79% in experiment [9] and -7.29% in [10].
As for `COc1ccc(-c2nn3ncccc3c2-c2ccnc(Nc3cccc(C(F)(F)F)c3)n2)cc1`, the inhibition in experiment [1] was 5.9%; in experiment [2] it was 1.53%; in experiment [3] it was 5.56%; in [4], 5.5%; in experiment [5] it was 4%; in experiment [6], 3.3%. The inhibition was 5.15% in [7], 2.28% in [8], 6.55% in experiment [9] and -4.48% in [10].
`CCCN1CCCC(c2ccc(Nc3nc(Nc4cc(F)ccc4C(N)=O)c4cc[nH]c4n3)c(OC)c2)C1` (centres undefined): the inhibition is 12.1% in experiment [1]; 4.98% in [2]; 9.67% in experiment [3]; 3.75% in experiment [4]; 9.3% in [5]; 98.2% in [6]. Besides, the inhibition in experiment [7] was determined as 86.3%; in experiment [8], 2.38%; in experiment [9] it was 3.99%; in experiment [10] it was 9.62%.
As for `c1ccc(Cc2nc3ccc(Nc4ncnc5ccccc45)cc3[nH]2)cc1`, the inhibition in experiment [1] was 4.4%; in experiment [2], 5.92%; in [3], 6.3%; in experiment [4], 4.49%; in experiment [5] it was 11.3%; in experiment [6], 1.23%. The inhibition is 5.36% in experiment [7], 2.8% in experiment [8], 9.97% in [9] and -5.03% in experiment [10].
As to `O=C1Nc2ccccc2/C1=C/Nc1ccc2[nH]c(=O)[nH]c2c1`, the inhibition came to 23.7% in experiment [1]; 9.65% in [2]; 23.3% in experiment [3]; 8.95% in experiment [4]; 25.8% in [5]; 2.88% in experiment [6]. The inhibition in experiment [7] was 16.4%; in experiment [8] it was 7.75%; in experiment [9], 19.4%; in [10], -8.65%.
Regarding `Cc1ccc2c(c1)/C(=N/Nc1ccc(S(N)(=O)=O)cc1)C(=O)N2`, the inhibition in experiment [1] is 7.37%; in experiment [2], -0.42%; in experiment [3] it was 7.64%; in experiment [4], 0.83%; in experiment [5], 8.09%; in experiment [6], 0.89%. For the same compound, the inhibition in [7] was 2.77%; in experiment [8] it was 3.63%; in experiment [9] it was 12.1%; in [10] it was -1.65%.
`COc1cccc(-n2nc(C)c3c(N/N=C(\C)c4ccncc4)ncnc32)c1`: the inhibition in experiment [1] was -0.56%; in [2], 1.07%; in [3], 4.85%; in experiment [4] it was 3.36%; in experiment [5], 9.11%; in experiment [6] it was 0.43%. In addition, the inhibition was 1.35% in [7], -0.17% in [8], 5.82% in experiment [9] and -2.14% in [10].
For `CCn1c(-c2nonc2N)nc2ccc(F)cc21`, the inhibition in [1] is 5.94%; in experiment [2] it was 2.99%; in [3], 6.49%; in experiment [4], 3.48%; in experiment [5], 3.51%; in [6], 5.2%. For the same compound, the inhibition is 5.27% in experiment [7], 3.97% in experiment [8], 6.07% in experiment [9] and -7.61% in experiment [10].
As for `COC(=O)c1ccc2c(c1)C(=Cc1cc(Br)c(O)c(Br)c1)C(=O)N2`, the inhibition in experiment [1] was determined as 2.87%; in [2] it was 2.56%; in [3], 15.9%; in experiment [4] it was 7.83%; in experiment [5], 21.2%; in experiment [6] it was 5.2%. Further, the inhibition in [7] is 15%; in experiment [8], 5.66%; in [9], 15.4%; in experiment [10], -5.02%.
With `c1ccc(Nc2ncc(-c3ccccc3)o2)cc1`, the inhibition came out at 7.7% in [1]; 5.14% in [2]; 16.3% in experiment [3]; 4.09% in [4]; 16.5% in experiment [5]; 2.99% in [6]. Further, the inhibition was 3.91% in experiment [7], 5.2% in experiment [8], 22.7% in [9] and -3.91% in experiment [10].
For `N#Cc1cccc(Nc2nccc(-c3cnn4ncccc34)n2)c1`, the inhibition in experiment [1] amounted to 34.2%; in [2] it was 12.6%; in experiment [3], 49.8%; in [4], 13.6%; in experiment [5], 47.5%; in experiment [6], 4.04%. For the same compound, the inhibition in [7] is 18.7%; in experiment [8] it was 11.9%; in experiment [9], 44.3%; in [10], -0.03%.
As for `CN(c1ccc(NC(=O)Nc2ccc(OC(F)(F)F)cc2)cc1)c1ccnc(Nc2cccc(S(N)(=O)=O)c2)n1`, the inhibition was 86.2% in experiment [1]; 39.2% in experiment [2]; 81.5% in experiment [3]; 14.3% in experiment [4]; 71% in experiment [5]; 1.46% in [6]. Moreover, the inhibition was 4.22% in [7], 20.2% in experiment [8], 71.9% in experiment [9] and -2.29% in [10].
Take `Cc1ccc2c(-c3ccnc(Nc4cccc(C(F)(F)F)c4)n3)c(-c3ccccc3)nn2n1`: the inhibition came to 20.8% in experiment [1]; 12.2% in experiment [2]; 53.3% in experiment [3]; 7.07% in experiment [4]; 36.1% in experiment [5]; 3.25% in experiment [6]. The inhibition in experiment [7] is 3.77%; in [8], -9.35%; in [9], 33.7%; in experiment [10], -5.69%.
On to `Cc1cc(Cl)cc2c1NC(=O)C2=NNc1ccc(S(N)(=O)=O)cc1`, for which the inhibition in [1] amounted to 4.99%; in [2], 3.5%; in experiment [3], 6.19%; in experiment [4], 2.11%; in experiment [5] it was 7.99%; in experiment [6], 0.72%. Besides, the inhibition in [7] is 1.88%; in experiment [8], 3.13%; in [9], 7.59%; in [10], -3.23%.
Take `COc1ccc2ncnc(Nc3ccc(OCc4ccccc4)cc3)c2c1`: the inhibition came to 3.21% in experiment [1]; 2.03% in experiment [2]; 1.02% in experiment [3]; 1.65% in experiment [4]; 4.79% in experiment [5]; 0.66% in experiment [6]. For the same compound, the inhibition in experiment [7] is 0.87%; in experiment [8] it was 2.72%; in [9], 4.53%; in [10], -3.58%.
For `OCc1ccc(-c2nc(-c3ccccn3)c(-c3ccc4c(c3)OCO4)[nH]2)cc1`, the inhibition worked out at 0.39% in [1]; 4.74% in experiment [2]; 4.83% in [3]; 8.07% in [4]; 12.3% in experiment [5]; 3.63% in [6]. In addition, the figures for the inhibition in experiment [7], in experiment [8] and in [10] were 8.19%, 5.94% and -6.62%, respectively.
For `C[C@@H](Oc1cc(-n2cnc3ccc(OCC4CCN(C)CC4)cc32)sc1C(N)=O)c1ccccc1C(F)(F)F`, the inhibition is 13.7% in [1]; -1.07% in experiment [2]; 1.43% in experiment [3]; 0.74% in experiment [4]; 2.7% in [5]; 1.57% in [6]. In addition, the inhibition was 20.8% in [7], 0.15% in experiment [8], 3.87% in experiment [9] and 3.82% in experiment [10].
For `COc1cccc(-n2ncc3c(N/N=C/c4ccc(S(C)(=O)=O)cc4)ncnc32)c1`, the inhibition in [1] is 87%; in [2], 86.2%; in [3] it was 94.7%; in experiment [4], 62%; in experiment [5], 73%; in experiment [6] it was -3.22%. Besides, the inhibition is -1.6% in experiment [7], 45.4% in experiment [8], 61.7% in experiment [9] and -1.8% in experiment [10].
Take `Cc1ccc(Nc2ccnc(Nc3cccc(C(N)=O)c3)n2)cc1O`: the inhibition in experiment [1] is 39.8%; in [2], 80.4%; in experiment [3], 94.1%; in experiment [4], 56.4%; in experiment [5], 79.5%; in [6], -0.94%. Further, the inhibition is 10.9% in [7], 50.8% in experiment [8], 77.1% in [9] and -5.49% in [10].
